Results taken from ChEMBL document CHEMBL4513216, “Probing the Open Global Health Chemical Diversity Library for Multistage-Active Starting Points for Next-Generation Antimalarials” (ACS Infect Dis, 2020).
Out of some 69,000 compounds screened, about 8,600 (12%) showed an effect of 50% or more. The entries come from a sample that favours strong results as a whole.

The molecules below were run on Plasmodium berghei (assay: Screen against P. berghei liver stage (PbLuc), transformed with Luciferase, at 10uM). Conditions: tested at 10 uM.
Assay type: functional, HepG2

Row | SMILES | INHIBITION [%]
1 | Cc1nc(C2CCCN2C(=O)c2ccc(F)cc2)ncc1C(N)=O (configuration not stated) | 55.6
2 | COCc1ncc(CN2CC[C@@](O)(COC)C(C)(C)C2)cn1 | 31
3 | O=C1[C@H]2CN(CC3CC3)C[C@H]2CN1Cc1cccc(F)c1 | 39.8
4 | COCC(C)(O)CNC(=O)c1cc(-c2cc(OC)ccc2OC)nn1C (configuration not stated) | -43.5
5 | CCCS(=O)(=O)N1CCC2(CC1)CN(CC1CCOC1)c1ccccc12 (configuration not stated) | 87.4
6 | O=C1NCCN2CCN(C(=O)Nc3ccc(-c4ccccc4)cc3)CC12 (configuration not stated) | 18.6
7 | CC(C)CN1CC2(CCN(C(=O)C(O)c3ccccc3Cl)CC2)CC1=O (configuration not stated) | 6.88
8 | COCC(=O)N1CC(c2n[nH]cc2C)C1 | -41.1
9 | CC(=O)NCC(=O)N1CCOC2(CCCN(c3ccc(C)nn3)C2)C1 (configuration not stated) | 8.74
10 | CCc1ccc2nc(C)cc(C(=O)N3C[C@H]4CCC[C@@]4(CO)C3)c2c1 | 25.5
11 | CNC(=O)[C@H]1C[C@@H]2CN(S(=O)(=O)c3cccc(F)c3)C[C@@H]2N1C | -23.8
12 | Cc1[nH]ncc1C(=O)N1CCCC(c2cc(C(F)(F)F)[nH]n2)C1 (configuration not stated) | 24
13 | O=C(c1ccc(F)c(Cl)c1)N1C[C@H]2CC[C@@H](C1)N(Cc1ccccc1)C2 | 68.5
14 | c1ccc(CN2CCNCC(Cc3cnccn3)C2)cc1 (configuration not stated) | -11.4
15 | Cc1cc(C)cc(N(CCC#N)C(=O)CN2CCCC2c2cccs2)c1 (configuration not stated) | 6.54
16 | CC1CCN(C(=O)[C@@H]2CC[C@@H]3[C@@H](CCN3c3ncc(F)cn3)O2)CC1 | 62.4
17 | Cc1ccc(C(=O)N(C)Cc2cscn2)c(=O)[nH]1 | 15
18 | CO[C@@H]1CC[C@H]2[C@H]1OCCN2C(=O)C1CCOCC1 | 33
19 | Cc1cc(-c2ccc(=O)n(C3CCN(S(=O)(=O)N(C)C)CC3)n2)c(C)o1 | -25.3
20 | Cc1cc2c(cc1NC(=O)NCC(C)C)OCO2 | 28.5
21 | c1cncc(-c2noc(CN3CCCCC3Cn3cccn3)n2)c1 (configuration not stated) | 33.8
22 | CC(=O)N(Cc1ncc(C)o1)C1CCN(Cc2cc(C)on2)C1 (configuration not stated) | -16
23 | Cc1cc(NC(=O)NC(C)(C)c2nc(C)c(C)s2)no1 | 29.1
24 | CNC(=O)C1CCN(C(=O)c2coc(COc3ccc(OC)cc3)n2)C1 (configuration not stated) | -66.3
25 | CCC(C)C(=O)NS(=O)(=O)c1ccc(C#N)cc1C(F)(F)F (configuration not stated) | 9.54
26 | CCC(NC(=O)c1cc(OC)c2c(c1)OCCO2)c1cccs1 (configuration not stated) | 24.3

Row | SMILES | INHIBITION [%]
27 | CC(=O)Nc1nc2c(s1)CN(CC(=O)Nc1ccc(C)c(Cl)c1)CC2 | 24.2
28 | c1ccc(CN2CCc3ncnc(-c4ccoc4)c3CC2)nc1 | 12.4
29 | O=C(CCc1ccncc1)NCCOc1ncc(Cl)cc1Cl | 3.87
30 | CCS(=O)(=O)N1C[C@@H]2C[C@H](C(=O)N(C)C)[C@H](C1)O2 | 22.2
31 | Cc1n[nH]c(C)c1CCCNCc1cn(CCC(N)=O)c2ccccc12 | 66.7
32 | Cc1ccc(CNCc2ccc(-n3nc(C)cc3C)nc2)cc1 | 72.2
33 | Cc1ncsc1C(=O)NCc1cccnc1N(C)CCc1ccccn1 | 52.5
34 | CCSc1cccc(NCc2cccnc2)c1 | 85.2
35 | O=C(Nc1ccccn1)c1csc(NC2CCCC2)n1 | -32.8
36 | CC(C)CN1CCc2[nH]cnc2C12CCN(C(=O)c1ccnn1C)CC2 | 65.8
37 | CCCN1C[C@@H]2CC[C@H]1CN(Cc1ccc(-n3cccn3)cc1)C2 | 49.5
38 | CC(C)(C)c1cnc(CN2CCCCC2Cn2cccn2)o1 (configuration not stated) | 14.4
39 | O=S1(=O)NC(C2CCCN(S(=O)(=O)N3CCCC3)C2)=Nc2ccccc21 (configuration not stated) | 4.535
40 | COC(=O)c1ccc(Cn2nc(C)cc2C)cc1 | -60.4
41 | Cn1cnnc1C1CCCN(C(=O)c2ccccn2)C1 (configuration not stated) | 13.6
42 | COc1ccc(Cl)cc1C(=O)N1C[C@@H](NC(=O)N(C)C)[C@H](C(C)C)C1 | 0.76
43 | CC(=O)N1CCn2c(-c3cccc(F)c3)cnc2C12CCNCC2 | 24.9
44 | CCOCCn1nc(C2CCNCC2)n(Cc2ccccc2)c1=O | 8.51
45 | O=C(c1ccnnc1)N1C[C@H]2CN(Cc3cccc(F)c3)C(=O)[C@H]2C1 | 34.6
46 | N#Cc1ccc(OCC(O)CN2CCC(c3ccn[nH]3)CC2)cc1 (configuration not stated) | 7.08
47 | CN1CCCN(C(=O)c2cccn2-c2ccc3c(c2)OCCO3)CC1 | 6.99
48 | CCN(Cc1ccccc1Cl)Cn1nc(C)c2c(C)onc2c1=O | 40.2
49 | O=C(Cc1ccon1)N1CCN(c2ccncc2Cl)CC1 | 20.9
50 | CN(C)c1ncccc1CNC(=O)NCc1ccc(Cl)s1 | -10.1
51 | Cc1nc(Nc2ncc(C)s2)cc(C2CCCN2)n1 (configuration not stated) | 67.15
52 | CCS(=O)(=O)c1ncc(CN2CCCC2)n1CCc1ccccc1 | 13

Row | SMILES | INHIBITION [%]
53 | Cc1cc2cc(NC(=O)Cn3ncc(N4CCCC4)cc3=O)ccc2o1 | 30.3
54 | Cc1cc(=O)[nH]c(=O)n1-c1cccc(Cl)c1Cl | 17.1
55 | COCCN(Cc1nc2c(cnn2C)c(=O)[nH]1)C(C)COC (configuration not stated) | -7.35
56 | N#Cc1cnc(NCc2ccc(C(=O)NC3CC3)cc2)c(Cl)c1 | -32.9
57 | CCCOc1ccc(CNc2cncc(-n3cccn3)n2)cc1 | 82.6
58 | Cc1ccc(CN2CC[C@H]3C[C@H](c4nc(C5CC5)cs4)O[C@@H]3C2)o1 | 21.3
59 | Cc1cccc(-c2nc(CN3CCCCC3Cn3cncn3)no2)c1 (configuration not stated) | 13.9
60 | Cc1cc(-c2cnc(NCc3ccccn3)nc2C(C)C)on1 | 24.4
61 | CN(C)CCOCc1cncc2c1CCN(C(=O)c1cscn1)C2 | 49.4
62 | CN(c1nc(Cn2cc(Br)ccc2=O)cs1)C1CC1 | 0
63 | CCCOc1ccc(C(=O)N2CC[C@@H]3CC[C@H](C2)N3)cc1Cl | -4.4
64 | O=S1(=O)c2ccccc2C2(CCN(Cc3ccccc3)C2)N1CC1CC1 (configuration not stated) | 81.3
65 | Cc1ncsc1CN1CC[C@](C)(O)[C@@H](Oc2cccc(F)c2)C1 | 33.7
66 | CC1CN(C)CCN1C(=O)c1ccn(-c2cccc(F)c2)n1 (configuration not stated) | 51.1
67 | CC(C)c1noc(CCNC(=O)NCC2COc3ccccc3O2)n1 (configuration not stated) | 7.24
68 | CC(C)CC(=O)NCCn1nc(C2CCNC2)c2cccnc21 (configuration not stated) | 44.8
69 | CCOCCN1CCC(C(=O)c2cc(F)ccc2F)CC1 | 60.5
70 | Cc1ccc2nc(CN3CCC(O)(Cn4ccnc4)CC3)cc(O)c2c1 | 43.4
71 | FC1(F)CCNCC12CCN(c1cccnc1)C2 (configuration not stated) | 33
72 | CC(C)Oc1cccc(CN(C)C(=O)Cc2ccon2)c1 | -24.6
73 | COC(=O)COn1c(SCC(=O)OC)nc2ccccc2c1=O | 28.3
74 | O=C1CSC(C(F)(F)F)c2c(O)nn(C3CCCCC3)c2N1 (configuration not stated) | 38.1
75 | CN(Cc1ccccn1)C1CCC[C@@H]2CN(CC3CC3)C[C@H]12 (some centres not stated) | 22.2
76 | O=C(NCc1ccco1)[C@H]1C[C@@H]2CCN(c3cccc(F)c3)C[C@H]2O1 | 44.1
77 | NC(=O)CN(C(=O)C1Cc2cc(Cl)ccc2O1)C1CCCC1 (configuration not stated) | 6.83
78 | CC(C)(C)n1ncc2c1CCCC2NCc1ccsc1 (configuration not stated) | 50.1

Row | SMILES | INHIBITION [%]
79 | COc1ccccc1-c1ncc(CN2CCC3(CCNCC3)CC2)cn1 | 25
80 | Cc1ccc(CN2CCC3(C2)C(=O)N(CC(C)C)c2ccccc23)s1 (configuration not stated) | 65.1
81 | O=C(CSCCN1CCOCC1)N1CCc2ccccc2C1 | 76
82 | CCOCC(=O)NCC1Cn2nnc(-c3cccc(F)c3)c2CO1 (configuration not stated) | 38.5
83 | O=C(C1COCCO1)N1CCN(CC(F)(F)F)c2ccccc21 (configuration not stated) | -8.22
84 | NC(=O)c1nc(-c2ccc(Cl)cc2Cl)oc1N | -63.4
85 | O=C(NCc1csc(Br)c1)Nc1cn[nH]c1 | 17.5
86 | CCNC(=O)N(CCCO)C1CCCc2ccccc21 (configuration not stated) | 45.7
87 | CCO[C@H]1CN(C)C[C@@H]1NC(=O)c1cc(C)nc2c(C)c(C)ccc12 | 35
88 | Cc1nc(C)c(CN2CCC(N(C)Cc3noc(C4CC4)n3)C2)s1 (configuration not stated) | -19.9
89 | Cc1ccc(N2CC[C@H](OCC3CC3)[C@@H]2Cc2cccnc2)nn1 | 42.4
90 | Cc1cc(C)n(CC2CCCN2C(=O)c2c[nH]c(=O)c(Cl)c2)n1 (configuration not stated) | 21
91 | CC(C)c1nnsc1CNC(=O)C1CCCN(C(=O)N(C)C)C1 (configuration not stated) | 53.5
92 | CC(C)n1ccnc1C1CCCN(c2nc3ccccc3s2)C1 (configuration not stated) | 61.2
93 | O=c1ccn([C@H]2CCN(Cc3ncc[nH]3)CC[C@@H]2O)c(=O)[nH]1 | 24.4
94 | COc1ccc(C(=O)N2CCCC(n3cc(C)cn3)C2)c(F)c1 (configuration not stated) | 2.97
95 | Cc1nccnc1CCC1COCCN1C(=O)CCc1c(C)noc1C (configuration not stated) | 9.05
96 | Cc1ccc(S(=O)(=O)NC(=O)CCc2cscn2)cc1Cl | 3.46
97 | CCC1=NC(SCC(=O)c2ccc(OC)cc2)c2cc(CC)sc2N1 (configuration not stated) | 36.6
98 | CS(=O)(=O)c1ccc(NC(=O)NCc2ccc3c(c2)CCC3)cn1 | 24
99 | CC(O)CN1CCC(CN(C)CC(=O)NC2CCOCC2)CC1 (configuration not stated) | -8.31
100 | Cc1cc(C(F)(F)F)nn1CCCNC(=O)C1CCCC1 | 43.2
101 | COCCn1ccc(NCc2sccc2C)n1 | -60.1
102 | O=C(CSc1ccncc1)N1C[C@@H]2CC[C@H]1CN(Cc1cccnc1)C2 | 9.54
